Experimental data: PubChem BioAssay (NCI)
This is part of a sample that, as a whole, favours compounds with a hit. Of some 83,000 tested, about 20% had one in any assay.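 Testing used 96-well plates and a 48-hour single-concentration exposure. Example: -40 means 40% of the starting cells died.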 Unmarked numbers belong to inactive results. Active and inactive are the calls of the source. The calls were made as follows: active = growth percent below 10; inactive = the rest.

Assays:
Assay in all cases: NCI-60 one-dose screen, 48 h (100 = growth as untreated, 0 = no growth, -100 = all killed)
Settings in all cases: 10 µM unless noted
SR leukemia = system: SR leukemia
RPMI-8226 leukemia = system: RPMI-8226 leukemia
OVCAR-8 ovarian = system: OVCAR-8 ovarian
OVCAR-5 ovarian = system: OVCAR-5 ovarian
OVCAR-4 ovarian = system: OVCAR-4 ovarian
SK-OV-3 ovarian = system: SK-OV-3 ovarian
IGROV1 ovarian = system: IGROV1 ovarian
OVCAR-3 ovarian = system: OVCAR-3 ovarian
HS 578T breast = system: HS 578T breast
NCI/ADR-RES ovarian = system: NCI/ADR-RES ovarian
T-47D breast = system: T-47D breast
BT-549 breast = system: BT-549 breast
MDA-MB-435 melanoma = system: MDA-MB-435 melanoma
SW-620 colon = system: SW-620 colon
MCF7 breast = system: MCF7 breast
HCT-116 colon = system: HCT-116 colon
HCC-2998 colon = system: HCC-2998 colon
KM12 colon = system: KM12 colon

Structure (SMILES)	growth (SR leukemia)	growth (RPMI-8226 leukemia)	growth (OVCAR-8 ovarian)	growth (OVCAR-5 ovarian)	growth (OVCAR-4 ovarian)	growth (SK-OV-3 ovarian)	growth (IGROV1 ovarian)	growth (OVCAR-3 ovarian)	growth (HS 578T breast)	growth (NCI/ADR-RES ovarian)	growth (T-47D breast)	growth (BT-549 breast)	growth (MDA-MB-435 melanoma)	growth (SW-620 colon)	growth (MCF7 breast)	growth (HCT-116 colon)	growth (HCC-2998 colon)	growth (KM12 colon)
CCOC(=O)c1c(C)c2c(n1Cc1ccccc1)CSc1cc(C#N)c(=O)[nH]c1-2	54.8% [100 µM]	82.4% [100 µM]	88% [100 µM]	120% [100 µM]	98.8% [100 µM]	98.6% [100 µM]	95.5% [100 µM]	75.7% [100 µM]	51.9% [100 µM]	58.5% [100 µM]	69.2% [100 µM]	46% [100 µM]	98.2% [100 µM]	91.7% [100 µM]	101% [100 µM]	59.9% [100 µM]	99.7% [100 µM]	67.6% [100 µM]
COc1cc(C(=O)/C=C/c2c(-c3cccs3)nc3sc(C)cn23)cc(OC)c1OC	4.77% (active)	2.15% (active)	0.3% (active)	56.9%	14.3%	12.4%	9.6% (active)	-8.57% (active)	-16.2% (active)	-35.4% (active)	3.31% (active)	-0.944% (active)	-15.1% (active)	6.94% (active)	1.13% (active)	2.71% (active)	20.2%	-8.4% (active)
FC(F)(F)c1cc(N2CCCCC2)nc(NCCCNc2ccnc3cc(Cl)ccc23)n1	-4.99% (active)	39.9%	66.2%	87.6%	43.4%	72.1%	60%	54.8%	74.7%	44.9%	37.7%	61.2%	76%	94.3%	43.7%	39.3%	37.5%	64.7%
C=C(C)[C@@H]1CC[C@]2(COC(=O)c3cccnc3)CC[C@]3(C)[C@H](CC[C@@H]4[C@@]5(C)CCCN(C(=O)c6cccnc6)C(C)(C)[C@@H]5CC[C@]43C)[C@@H]12	11.3%	14%	26.9%	53.9%	37.6%	53.1%	42.8%	32.9%	59%	42.7%	31.3%	51.9%	38.3%	32.2%	25.6%	28.1%	50.1%	31.2%
N=C(N)c1ccc(-c2ccc(-c3ccccc3)s2)nc1	12.5%	48%	91.9%	92.9%	107%	88.6%	82.3%	95%	85%	96.7%	79.5%	98.7%	85.8%	57.4%	41.3%	46.9%	58.9%	39.4%
CN(CCNc1ccc(C(=N)N)cc1)c1ccc(C(=N)N)cc1	66.7%	72.2%	80.8%	92%	96.2%	119%	36.7%	91.4%	101%	97.1%	126%	102%	92.6%	98.6%	116%	101%	99.6%	86.2%
N#Cc1c(-c2ccc(F)cc2)cc(-c2cccc(Cl)c2)[nH]c1=O	113%	42.1%	53.4%	112%	28%	79.3%	62.8%	7.21% (active)	46%	71.2%	59.9%	54.6%	77.1%	104%	54.5%	67.1%	94.2%	56.1%
CC/C(=C(/c1ccc(Cl)cc1)c1ccc(OCCN(CC)CC)cc1)c1ccc(OC)cc1	-26% (active)	-21.4% (active)	60.4%	61.5%	70%	89.8%	60.4%	65.8%	81.5%	69.7%	39.1%	67.7%	69.1%	40.2%	13.7%	34.2%	54.7%	35.1%
CCCN1C(=O)N(CCC)C2C1NC(=S)N2/N=C/C=C/c1ccccc1OC (stereo unspecified)	22%	19%	12.2%	26.7%	55.2%	34.9%	30.6%	-20.9% (active)	9.95% (active)	9.94% (active)	40.3%	56%	-56.1% (active)	22%	17.4%	18.3%	20.3%	21.1%
C=CCOC(=O)C1=C(C)N(CC)C(=O)N(CC)C1c1c(Cl)n(C)c2ccccc12 (stereo unspecified)	90.5%	59.7%	88%	89.1%	88.5%	103%	90.9%	90%	89.2%	84.2%	87.6%	89.9%	89.1%	84.6%	79%	85.8%	78%	68.6%
O=c1oc2ccccc2cc1-c1nn(-c2ccccc2)cc1/C=N/Nc1nc(-c2ccccc2)c(N=Nc2ccccc2)s1	21.9%	63.1%	77.9%	102%	84.7%	82.8%	81.7%	57.1%	87.5%	63.7%	57.4%	61.8%	-27.8% (active)	43.4%	44.3%	56.9%	85.6%	44.7%
Cc1c(Cl)cccc1NC(=O)c1sc2nc3c(cc2c1N)CCCC3	9.71% (active)	33%	46.1%	75.7%	60.5%	27.7%	57.2%	10.9%	40.3%	27.1%	35%	52.6%	-16.1% (active)	19.2%	16.3%	24.4%	58.5%	23.6%
CN1CC(c2ccccc2)C(C(=O)c2ccc(Br)cc2)C12C(=O)Nc1ccccc12 (stereo unspecified)	97%	88.2%	98.8%	98.9%	96.3%	93.6%	79.7%	101%	94.2%	79.7%	81.5%	111%	106%	95.4%	98.5%	86.3%	99.7%	101%
C=C1C(=O)O[C@H]2[C@H]1CC/C(COC(=O)NCc1ccc(Cn3c(=O)sn(CCCC)c3=O)cc1)=C\CC[C@@]1(C)O[C@@H]21	17.2%	-15.8% (active)	65.4%	71.9%	29.2%	107%	36.4%	-28.6% (active)	78.2%	103%	26.2%	53.3%	40.8%	-47% (active)	7.24% (active)	3.34% (active)	97.7%	101%
COC(=O)c1c(C(=O)OC)c2ccc3c4ncccc4ccc3n2c1C(=O)c1ccc(C)cc1	75.8%	84.1%	82.7%	87.1%	90.9%	87.8%	94.4%	102%	96.3%	92.7%	54.4%	88.1%	102%	98.8%	86.2%	95.6%	107%	97%
CCN1CCN(CCOc2ccc(CNc3ccc4nc(CCC5CCCCC5)[nH]c4c3)cc2)CC1	31.5%	-5.5% (active)	38.2%	58.7%	48.2%	87.1%	40.9%	27.8%	65%	73.5%	-8.02% (active)	65.6%	-17.8% (active)	22.1%	3.86% (active)	17.9%	4.19% (active)	47.1%
COc1cc(OCc2cccc(-c3ccc4c(c3)OCCO4)c2C)cc(OC)c1C=O	37.3%	29.6%	70.4%	68.7%	35.9%	93.2%	68.1%	60.5%	75.9%	70.4%	10.1%	56.6%	52.9%	70.2%	22.6%	44.1%	70.3%	78.9%
